In PubChem BioAssay (NCI):
Where “and” joins values, the source holds several entries; their conditions need not be identical. Identical values can stand only once. About 83,000 compounds went through this panel and 20% of them were active in at least one assay; those are over-represented in the sample as a whole.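 Values shown are percent growth following 48 h exposure of cells in 96-well plates to a single concentration of compound; below 10 was considered active.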 Calls of active or inactive are those of the source.

Tests used:
Experiment in all cases: NCI-60 one-dose screen, 48 h (100 = growth as untreated, 0 = no growth, -100 = all killed)
Settings in all cases: 10 µM unless noted
NCI-H23 lung = test system: NCI-H23 lung
NCI-H226 lung = test system: NCI-H226 lung
NCI-H322M lung = test system: NCI-H322M lung
HOP-62 NSCLC = test system: HOP-62 NSCLC
NCI-H460 lung = test system: NCI-H460 lung
HOP-92 NSCLC = test system: HOP-92 NSCLC
NCI-H522 lung = test system: NCI-H522 lung
A549/ATCC NSCLC = test system: A549/ATCC NSCLC
786-0 renal = test system: 786-0 renal
COLO 205 colon = test system: COLO 205 colon
DU-145 prostate = test system: DU-145 prostate
K-562 leukemia = test system: K-562 leukemia
MALME-3M melanoma = test system: MALME-3M melanoma
MDA-MB-231 breast = test system: MDA-MB-231 breast
RXF 393 renal = test system: RXF 393 renal
SF-268 CNS = test system: SF-268 CNS
SF-295 CNS = test system: SF-295 CNS
SF-539 CNS = test system: SF-539 CNS
UACC-257 melanoma = test system: UACC-257 melanoma
M14 melanoma = test system: M14 melanoma

SMILES	growth (NCI-H23 lung)	growth (NCI-H226 lung)	growth (NCI-H322M lung)	growth (HOP-62 NSCLC)	growth (NCI-H460 lung)	growth (HOP-92 NSCLC)	growth (NCI-H522 lung)	growth (A549/ATCC NSCLC)	growth (786-0 renal)	growth (COLO 205 colon)	growth (DU-145 prostate)	growth (K-562 leukemia)	growth (MALME-3M melanoma)	growth (MDA-MB-231 breast)	growth (RXF 393 renal)	growth (SF-268 CNS)	growth (SF-295 CNS)	growth (SF-539 CNS)	growth (UACC-257 melanoma)	growth (M14 melanoma)
O=C(O)C(O)c1ccc(Cl)cc1 (stereo not given)	99.1% (inactive) and 107% (inactive)	97% (inactive) and 103% (inactive)	101% (inactive) and 118% (inactive)	107% (inactive)	106% (inactive) and 114% (inactive)	112% (inactive)	100% (inactive) and 88.1% (inactive)	107% (inactive) and 95.6% (inactive)	97.6% (inactive) and 96.7% (inactive)	106% (inactive) and 116% (inactive)	112% (inactive) and 109% (inactive)	118% (inactive)	110% (inactive) and 102% (inactive)	96.8% (inactive) and 119% (inactive)	88.5% (inactive) and 122% (inactive)	110% (inactive) and 101% (inactive)	101% (inactive) and 116% (inactive)	97.5% (inactive) and 118% (inactive)	109% (inactive) and 91.8% (inactive)	99.9% (inactive) and 104% (inactive)
N#CCN(CC#N)[N+](=O)[O-]	109% (inactive)	97.9% (inactive)	110% (inactive)	102% (inactive)	104% (inactive)	84.9% (inactive)	94.4% (inactive)	106% (inactive)	103% (inactive)	110% (inactive)	107% (inactive)	105% (inactive)	111% (inactive)	103% (inactive)	106% (inactive)	102% (inactive)	110% (inactive)	102% (inactive)	113% (inactive)	97% (inactive)
CC[C@H](C)[C@H](NC(=O)C12CC(NC)(C1)C2)C(=O)N(C)[C@H](C[C@@H](OC(C)=O)c1nc(C(=O)N[C@@H](Cc2ccccc2)C[C@H](C)C(=O)OC)cs1)C(C)C	15.2% (inactive)	24.9% (inactive)	51.2% (inactive)	28.6% (inactive)	15% (inactive)	17.5% (inactive)	-23.9% (active)	20% (inactive)	24.7% (inactive)	-19.6% (active)	-8.21% (active)	6.14% (active)	69% (inactive)	13.8% (inactive)	13.4% (inactive)	30.4% (inactive)	4.61% (active)	-7.76% (active)	56.6% (inactive)	6.71% (active)
CC/C(=C(\c1ccc(OCCN2CCOCC2)cc1)c1ccc(OC(=O)Cc2ccccc2)cc1)c1ccc(Cl)cc1	104% (inactive)	106% (inactive)	87.9% (inactive)	103% (inactive)	106% (inactive)	94.4% (inactive)	92.8% (inactive)	101% (inactive)	107% (inactive)	120% (inactive)	101% (inactive)	82.4% (inactive)	95.1% (inactive)	109% (inactive)	114% (inactive)	94.1% (inactive)	99.4% (inactive)	105% (inactive)	107% (inactive)	102% (inactive)
CCC1(NC(=O)c2cc(F)c(F)c(F)c2F)C(=O)NC(=O)N(C(C)C)C1=O (stereo not given)	47% (inactive)	139% (inactive)	90.2% (inactive)	101% (inactive)	99.7% (inactive)	79.9% (inactive)	-5.62% (active)	75.9% (inactive)	101% (inactive)	141% (inactive)	143% (inactive)	-26.7% (active)	90.4% (inactive)	81.5% (inactive)	79.8% (inactive)	114% (inactive)	107% (inactive)	97.5% (inactive)	70.4% (inactive)	50% (inactive)
O=[P+](O)c1cccnc1	103% (inactive)	105% (inactive)	94.9% (inactive)	90.3% (inactive)	107% (inactive)	109% (inactive)	75.7% (inactive)	101% (inactive)	98.2% (inactive)	102% (inactive)	114% (inactive)	99.1% (inactive)	106% (inactive)	107% (inactive)	114% (inactive)	98.2% (inactive)	103% (inactive)	105% (inactive)	104% (inactive)	106% (inactive)
CN1CCN(c2ccc(Cl)cc2)CC1	73.6% (inactive)	93.8% (inactive)	94.2% (inactive)	93.1% (inactive)	44.6% (inactive)	93.7% (inactive)	44.3% (inactive)	69.1% (inactive)	104% (inactive)	89.8% (inactive)	6.91% (active)	70.3% (inactive)	126% (inactive)	105% (inactive)	66.9% (inactive)	88.5% (inactive)	57% (inactive)	97.2% (inactive)	84.4% (inactive)	101% (inactive)
[N-]=[N+]=CC(=O)CCC(=O)C=[N+]=[N-]	105% (inactive)	100% (inactive)	95.8% (inactive)	92.6% (inactive)	112% (inactive)	90.6% (inactive)	110% (inactive)	113% (inactive)	99.3% (inactive)	117% (inactive)	127% (inactive)	83.9% (inactive)	96.3% (inactive)	103% (inactive)	124% (inactive)	121% (inactive)	106% (inactive)	88.3% (inactive)	137% (inactive)	102% (inactive)
COc1ccc2c(c1)c(-c1nc(-c3c[nH]c4ncccc34)cs1)cn2CCCCN1CCOCC1	69.9% (inactive)	70.3% (inactive)	57.2% (inactive)	37.1% (inactive)	4.29% (active)	43% (inactive)	39.9% (inactive)	49.7% (inactive)	-43.7% (active)	-100% (active)	48.9% (inactive)	-65.2% (active)	-66.7% (active)	23.4% (inactive)	31.9% (inactive)	52.4% (inactive)	13.1% (inactive)	49.3% (inactive)	79.5% (inactive)	-53.5% (active)
CN(C)C(=S)SSC(=S)N(C)C	98.9% (inactive) and 138% (inactive)	99.3% (inactive) and 110% (inactive)	75.3% (inactive) and 94.9% (inactive)	111% (inactive) and 112% (inactive)	-20.9% (active) and 92.9% (inactive)	102% (inactive)	25.3% (inactive) and 24.4% (inactive)	80% (inactive) and 71.6% (inactive)	107% (inactive) and 101% (inactive)	63.1% (inactive) and 70.6% (inactive)	105% (inactive) and 125% (inactive)	105% (inactive)	65.5% (inactive) and 90.9% (inactive)	112% (inactive) and 98.5% (inactive)	104% (inactive) and 128% (inactive)	102% (inactive) and 113% (inactive)	75% (inactive) and 96.9% (inactive)	100% (inactive) and 112% (inactive)	77.7% (inactive) and 103% (inactive)	93% (inactive) and 100% (inactive)
Cc1nc2ccccc2c(=O)n1-c1ccccc1F	100% (inactive)	96.6% (inactive)	111% (inactive)	81.6% (inactive)	105% (inactive)	87.5% (inactive)	88.1% (inactive)	76.2% (inactive)	103% (inactive)	98.3% (inactive)	109% (inactive)	104% (inactive)	112% (inactive)	107% (inactive)	96.5% (inactive)	100% (inactive)	98.3% (inactive)	95.4% (inactive)	77% (inactive)	99.4% (inactive)
N#CC(N)c1ccccc1 (stereo not given)	109% (inactive)	100% (inactive)	113% (inactive)	114% (inactive)	102% (inactive)	113% (inactive)	109% (inactive)	109% (inactive)	105% (inactive)	116% (inactive)	106% (inactive)	116% (inactive)	98.9% (inactive)	108% (inactive)	112% (inactive)	102% (inactive)	102% (inactive)	103% (inactive)	101% (inactive)	99.8% (inactive)
O=[N+]([O-])c1cc(Cl)c(Cl)c([N+](=O)[O-])c1Cl	85.6% (inactive)	81.4% (inactive)	123% (inactive)	119% (inactive)	99.7% (inactive)	74.9% (inactive)	-86.7% (active)	92.5% (inactive)	114% (inactive)	-23.8% (active)	85.4% (inactive)	7.08% (active)	-26% (active)	91.8% (inactive)	55.5% (inactive)	84.2% (inactive)	134% (inactive)	103% (inactive)	16.1% (inactive)	3.65% (active)
CC(=O)Cc1ccc2c(c1)OCO2	93.9% (inactive)	104% (inactive)	113% (inactive)	102% (inactive)	109% (inactive)	110% (inactive)	96.1% (inactive)	96% (inactive)	109% (inactive)	117% (inactive)	111% (inactive)	116% (inactive)	116% (inactive)	89.1% (inactive)	115% (inactive)	98.3% (inactive)	109% (inactive)	95.4% (inactive)	104% (inactive)	105% (inactive)
